# Test results from the supplement of paper PMC8371130.
# Where a name gives a salt, the structure may show the parent alone.
# Tested on: HL-1
# Assay: relative cell viability (CellTiter-Glo) vs DMSO control (% of DMSO control); higher = more viable cells
# Conditions: oxygen condition: normoxia 72 h; 40 nM
# Summary of the method: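 Plating of HL-1 mouse atrial cardiomyocytes at 1000 cells per well in 384-well plates was done together with compounds at 40, 200, 1000 or 5000 nM in 0.01% DMSO. A day later the cells faced 48 h of 1% O2 and then 24 h of reoxygenation, or matching normoxia. Viability was measured via CellTiter-Glo luminescence and set relative to vehicle-treated control cells.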
row,SMILES,relative cell viability
1,CCN[C@H]1C[C@H](C)S(=O)(=O)c2sc(S(N)(=O)=O)cc21 [Dorzolamide HCL],117
2,CNC[C@H](O)c1cccc(O)c1 [Phenylephrine HCl],110
3,CN(CCOc1ccc(NS(C)(=O)=O)cc1)CCc1ccc(NS(C)(=O)=O)cc1 [Dofetilide],101
4,O=C(O[C@H]1CN2CCC1CC2)N1CCc2ccccc2[C@@H]1c1ccccc1 [Solifenacin succinate],104
5,CCCNCC(O)COc1ccccc1C(=O)CCc1ccccc1 (stereo not drawn) [Propafenone],107
6,CN1CCOC(c2ccccc2)c2ccccc2C1 (stereo not drawn) [Nefopam HCl],60.3
7,Clc1ccc(COC(Cn2ccnc2)c2ccc(Cl)cc2Cl)cc1 (stereo not drawn) [Econazole nitrate],110
8,O=C1c2ccccc2C(=O)C1c1ccccc1 [Phenindione],108
9,O=C1[C@H](CC[C@H](O)c2ccc(F)cc2)[C@@H](c2ccc(O)cc2)N1c1ccc(F)cc1 [Ezetimibe],111
10,CN(C(=O)CN(CCO)CC(=O)N(C)C(C)(C)Cc1ccccc1)C(C)(C)Cc1ccccc1 [Oxethazaine],99.2
11,N=C(N)NC(=N)N1CCOCC1 [Moroxydine],96.3
12,O=C(O)C1(C(=O)O)CCC1.[NH2-].[NH2-].[Pt+2] [Carboplatin],100
13,OC(CCN1CCCCC1)(c1ccccc1)C1CC2C=CC1C2 (stereo not drawn) [Biperiden HCl],106
14,Cc1nccn1CC1CCc2c(c3ccccc3n2C)C1=O (stereo not drawn) [Ondansetron],102
15,CCOC(=O)c1c(C)n(C)c2ccc(O)cc12 [Mecarbinate],101
16,CC(C)NCC(O)c1ccc(NS(C)(=O)=O)cc1 (stereo not drawn) [Sotalol],96.9
17,CC1=C(C(=O)OC(C)C)C(c2cccc([N+](=O)[O-])c2)C(C(=O)OC2CN(C(c3ccccc3)c3ccccc3)C2)=C(N)N1 (stereo not drawn) [Azelnidipine],109
18,C[C@@H]1C[C@H]2[C@@H]3C[C@H](F)C4=CC(=O)C=C[C@]4(C)[C@@]3(F)[C@@H](O)C[C@]2(C)[C@@]1(O)C(=O)CO [Flumethasone],96.3
19,N#CC[C@H](C1CCCC1)n1cc(-c2ncnc3[nH]ccc23)cn1 [Ruxolitinib],99.8
20,C[N+](C)(C)C[C@H](O)CC(=O)[O-] [L-carnitine],101

row,SMILES,relative cell viability
1,CN1CCN(CCCN2c3ccccc3Sc3ccc(C(F)(F)F)cc32)CC1 [Trifluoperazine 2HCl],107
2,CCCCCCCCOc1ccccc1C(=O)Nc1ccc(C(=O)OCC[N+](C)(CC)CC)cc1 [Otilonium Bromide],107
3,CC(C)NC[C@H](O)COc1ccc(CCOCC2CC2)cc1 [Levobetaxolol HCl],105
4,CCN1CCC[C@H]1CNC(=O)c1cc(S(N)(=O)=O)ccc1OC [Levosulpiride],107
5,CN(C)CCN(Cc1cccs1)c1ccccn1 [Methapyrilene HCl],109
6,O=C(O)c1cc(=O)c2ccccc2o1 [Chromocarb],111
7,Cl.N=C(N)NCCC[C@H](N)C(=O)O [L-Arginine HCl],100
8,NC[C@H]1CC[C@H](C(=O)O)CC1 [Tranexamic acid],101
9,N[C@@H]1CCCCN(c2c(F)cc3c(=O)c(C(=O)O)cn(C4CC4)c3c2Cl)C1 [Besifloxacin HCl],101
10,O=C1NC(=O)C(c2ccccc2)(c2ccccc2)N1 [Phenytoin],95.4
11,C[N+]1(C)CCC(=C(c2ccccc2)c2ccccc2)CC1 [Diphemanil methylsulfate],102
12,COCCCC/C(=N\OCCN)c1ccc(C(F)(F)F)cc1 [Fluvoxamine maleate],109
13,O=P(O)(O)C(Cl)(Cl)P(=O)(O)O [Clodronate Disodium],117
14,CCOc1nc2cccc(C(=O)O)c2n1Cc1ccc(-c2ccccc2-c2noc(=O)[nH]2)cc1 [Azilsartan],109
15,CCCCNc1ccc(C(=O)OCCN(C)C)cc1 [Tetracaine hydrochloride],103
16,C=C1c2cccc(O)c2C(=O)C2=C(O)[C@]3(O)C(=O)C(C(N)=O)=C(O)[C@@H](N(C)C)[C@@H]3[C@@H](O)[C@H]12 [Methacycline hydrochloride],102
17,COC(=O)C1=C(C)NC(C)=C(C(=O)OC)C1c1ccccc1[N+](=O)[O-] [Nifedipine],105
18,CCOC(=O)[C@H](CCc1ccccc1)N[C@H]1CCc2ccccc2N(CC(=O)O)C1=O [Benazepril hydrochloride],101
19,O=C(NC[C@H]1CN(c2ccc(N3CCOCC3=O)cc2)C(=O)O1)c1ccc(Cl)s1 [Rivaroxaban],99

# Same assay, conditions: oxygen condition: normoxia 72 h; 200 nM
row,SMILES,relative cell viability
1,CCN[C@H]1C[C@H](C)S(=O)(=O)c2sc(S(N)(=O)=O)cc21 [Dorzolamide HCL],106
2,CNC[C@H](O)c1cccc(O)c1 [Phenylephrine HCl],108
3,CN(CCOc1ccc(NS(C)(=O)=O)cc1)CCc1ccc(NS(C)(=O)=O)cc1 [Dofetilide],109
4,O=C(O[C@H]1CN2CCC1CC2)N1CCc2ccccc2[C@@H]1c1ccccc1 [Solifenacin succinate],112
5,CCCNCC(O)COc1ccccc1C(=O)CCc1ccccc1 (stereo not drawn) [Propafenone],102
6,CN1CCOC(c2ccccc2)c2ccccc2C1 (stereo not drawn) [Nefopam HCl],45.5
7,Clc1ccc(COC(Cn2ccnc2)c2ccc(Cl)cc2Cl)cc1 (stereo not drawn) [Econazole nitrate],105
8,O=C1c2ccccc2C(=O)C1c1ccccc1 [Phenindione],107
9,O=C1[C@H](CC[C@H](O)c2ccc(F)cc2)[C@@H](c2ccc(O)cc2)N1c1ccc(F)cc1 [Ezetimibe],112
10,CN(C(=O)CN(CCO)CC(=O)N(C)C(C)(C)Cc1ccccc1)C(C)(C)Cc1ccccc1 [Oxethazaine],103
11,N=C(N)NC(=N)N1CCOCC1 [Moroxydine],101
12,O=C(O)C1(C(=O)O)CCC1.[NH2-].[NH2-].[Pt+2] [Carboplatin],106
13,OC(CCN1CCCCC1)(c1ccccc1)C1CC2C=CC1C2 (stereo not drawn) [Biperiden HCl],106
14,Cc1nccn1CC1CCc2c(c3ccccc3n2C)C1=O (stereo not drawn) [Ondansetron],99.7
15,CCOC(=O)c1c(C)n(C)c2ccc(O)cc12 [Mecarbinate],99.4
16,CC(C)NCC(O)c1ccc(NS(C)(=O)=O)cc1 (stereo not drawn) [Sotalol],94.1
17,CC1=C(C(=O)OC(C)C)C(c2cccc([N+](=O)[O-])c2)C(C(=O)OC2CN(C(c3ccccc3)c3ccccc3)C2)=C(N)N1 (stereo not drawn) [Azelnidipine],110
18,C[C@@H]1C[C@H]2[C@@H]3C[C@H](F)C4=CC(=O)C=C[C@]4(C)[C@@]3(F)[C@@H](O)C[C@]2(C)[C@@]1(O)C(=O)CO [Flumethasone],95.8
19,N#CC[C@H](C1CCCC1)n1cc(-c2ncnc3[nH]ccc23)cn1 [Ruxolitinib],96.6
20,C[N+](C)(C)C[C@H](O)CC(=O)[O-] [L-carnitine],107

row,SMILES,relative cell viability
1,CN1CCN(CCCN2c3ccccc3Sc3ccc(C(F)(F)F)cc32)CC1 [Trifluoperazine 2HCl],106
2,CCCCCCCCOc1ccccc1C(=O)Nc1ccc(C(=O)OCC[N+](C)(CC)CC)cc1 [Otilonium Bromide],105
3,CC(C)NC[C@H](O)COc1ccc(CCOCC2CC2)cc1 [Levobetaxolol HCl],106
4,CCN1CCC[C@H]1CNC(=O)c1cc(S(N)(=O)=O)ccc1OC [Levosulpiride],108
5,CN(C)CCN(Cc1cccs1)c1ccccn1 [Methapyrilene HCl],107
6,O=C(O)c1cc(=O)c2ccccc2o1 [Chromocarb],103
7,Cl.N=C(N)NCCC[C@H](N)C(=O)O [L-Arginine HCl],104
8,NC[C@H]1CC[C@H](C(=O)O)CC1 [Tranexamic acid],104
9,N[C@@H]1CCCCN(c2c(F)cc3c(=O)c(C(=O)O)cn(C4CC4)c3c2Cl)C1 [Besifloxacin HCl],99.5
10,O=C1NC(=O)C(c2ccccc2)(c2ccccc2)N1 [Phenytoin],61.2
11,C[N+]1(C)CCC(=C(c2ccccc2)c2ccccc2)CC1 [Diphemanil methylsulfate],104
12,COCCCC/C(=N\OCCN)c1ccc(C(F)(F)F)cc1 [Fluvoxamine maleate],98.3
13,O=P(O)(O)C(Cl)(Cl)P(=O)(O)O [Clodronate Disodium],111
14,CCOc1nc2cccc(C(=O)O)c2n1Cc1ccc(-c2ccccc2-c2noc(=O)[nH]2)cc1 [Azilsartan],110
15,CCCCNc1ccc(C(=O)OCCN(C)C)cc1 [Tetracaine hydrochloride],106
16,C=C1c2cccc(O)c2C(=O)C2=C(O)[C@]3(O)C(=O)C(C(N)=O)=C(O)[C@@H](N(C)C)[C@@H]3[C@@H](O)[C@H]12 [Methacycline hydrochloride],105
17,COC(=O)C1=C(C)NC(C)=C(C(=O)OC)C1c1ccccc1[N+](=O)[O-] [Nifedipine],80.7
18,CCOC(=O)[C@H](CCc1ccccc1)N[C@H]1CCc2ccccc2N(CC(=O)O)C1=O [Benazepril hydrochloride],109
19,O=C(NC[C@H]1CN(c2ccc(N3CCOCC3=O)cc2)C(=O)O1)c1ccc(Cl)s1 [Rivaroxaban],90.8
